Sequences and labels used below:
B1: ENSMUSG00000004113.216|Cacna1b (ssRNA)
RNA: GGGAGUUCUACAGUCCGACGAUCGCUUCGAUAUCCGCAUGCUAGUCUUAGGGACAUUGACAGUGUCCAUCAGCAUGUCAGAGAAGCAGCUGUAGUGCCCGUGUUUCUCCCUGAGUCAUGGGUUCUGAAGAAGCCAGAGCGGCACAAUGCGUGCUUGCAUGAGGCACUUUCAGCCUUUUUAAAUCUGACUCUCAGGGAUGGGAUGCCUGCCAAGUAGGGUGUAAUCUCUGUUGUGUUUUUAAAACAACAACAACAAAAUAAAACAAAAAAAAAAAACCUAGUAUUCACUGGAUGCUGAAGAGUGCUCUUGCGGUCGCACUAGUGUGGAAUUCUCGGGUGUCAAGG
B2: ENSMUSG00000035279.61|Ssc5d|92:97;148:152;163:167 (ssRNA)
RNA: GGGAGUUCUACAGUCCGACGAUCGCUUCGAUAUCCGCAUGCUAUAAAGAGGCUAGCAGAGGUGGCCUGGCCCCCCAGCACUCCUGUGCCCAUGACCACCACCACAGAGGAGGAGGAGAGGCCUCUGAGGGGAGAACACACACCCACUCUGAAAUUCACGGUGCUUAAGAUACUCUUAAACAAAAGCCAACCAUACUACAAUCGAACACACGGUGUUGUUACUGGGGAGCAGGGGCUCUGGAGGGACAGAAUUACAAUGCUGAUCCUAACUUGUCAAUGCCAUCUGUGAUGGCGUUGGAGAUCACUCUUGCGGUCGCACUAGUGUGGAAUUCUCGGGUGUCAAGG
B3: ENSMUSG00000031028.6|Tub (ssRNA)
RNA: GGGAGUUCUACAGUCCGACGAUCGCUUCGAUAUCCGCAUGCUAUAGCAGAAGAUGUGUUCACCAUGGAUUACAACUACCCACUGUGUGCACUGCAGGCCUUUGCCAUUGCUCUGUCCAGCUUUGACAGCAAGCUGGCCUGCGAGUAGAGGCCCCCCACUGCCUUUAGGUGGCCCAGUCCGGAGUGGAGCUUGCCUGCCUGCCAAGACAGCCCUGCCUACCCUCUGUUCAUAGGCCCUCUAUGGGCUUUCUGGCCUUACCAACCAGAGACUGGCUGCUCUGCCUCUGCUGCUGAAGCAGGGGGGCUCUUGCGGUCGCACUAGUGUGGAAUUCUCGGGUGUCAAGG
B4: ENSMUSG00000058297.454|Spock2 (ssRNA)
RNA: GGGAGUUCUACAGUCCGACGAUCGCUUCGAUAUCCGCAUGCUAUCAGGAGCAAGGUCACACAGGUCAGAUUAUUGUCGGUCCUGCGGGCCUCAUCCUUGAAUAAGCUGCCUGCCCAGUUCCUCCAUCCGUGUUCCUGCCUGCUCCCGUUCCCUUGUUGCGGGCAGGAGAGGUAGGGCUGUGUUGGAAAGAGUUCAACCAAAUUACGGCAGCACCACAUCUUGCCGAGCCCUGGAGCUGCCCUACUAAGAGCCUCCUUAGCCCUGGGUGCUGGGAAGGAUGGUGUACGUUGGGGAAGUUUGAGGCUCUUGCGGUCGCACUAGUGUGGAAUUCUCGGGUGUCAAGG
B5: ENSMUSG00000090935.743|Synj2bp (ssRNA)
RNA: GGGAGUUCUACAGUCCGACGAUCGCUUCGAUAUCCGCAUGCUAAAUACUCCUGGGUAAAAUUUGUAUUAGAAUGGAAAAAAAAAUGAGGGUCAGAAAGGUGAGCUAACUUCAAGUUAGAUACUCCCCUCUAUUUUGGUCUCAAAUUUGUUUUAGUGUGUCCACAACAUGAAAACAUACAAAAACUAUAUUUUAAAAAUCAGUUUACUUUCAUCUUUUCUCUUUAGGCUUUCAAUAAAGACCAGAAGGACUGAUAGACAGCUAGAGAGGAUCGUGUAGGCAUCCAGAUUAGAAUGGAAGAAUCCCUCUUGCGGUCGCACUAGUGUGGAAUUCUCGGGUGUCAAGG
B6: ENSMUSG00000022095.31|Fam160b2|161:165 (ssRNA)
RNA: GGGAGUUCUACAGUCCGACGAUCGCUUCGAUAUCCGCAUGCUACUCUGUCCUCCAUGCCGGGGACUUCAGCUGCAGGACACCUCACCUGUUGACCCCACGAGCUGAGGUUUCAAGGAGGUGCUGGCUCCUAAGGCAGUGGUAUUCUUGGAGCCUUUUAGAGGAGCUAGAGGAUGGCCAGUGAGCGCCUAGAUGCUGCCCUGCAACACAUGCGUGACUAUCUCUGCUAUAUUGUGACCAGGGCCACAACAUGAGACAACUCCAGGGGCCAGGGAGAUGAACUGCUGUCUUUGAGGCUGGCUAAACUCUUGCGGUCGCACUAGUGUGGAAUUCUCGGGUGUCAAGG
B7: ENSMUSG00000042529.39|Kcnj12 (ssRNA)
RNA: GGGAGUUCUACAGUCCGACGAUCGCUUCGAUAUCCGCAUGCUAGUUUUUUCGCAGUAGCUUGGGAAAGUUGGCGGGAGCGUGGAUGGCCAAAAUGACUGGCUCACGGCCUCGGAGGCUGAUGUAUACCCAUGGGCAAGGAGGUGACUUCUUGGGGUAGGGUUGCUCAGGAGUUAGGGACUCUGCUGGAGGCCUUAGGUGCAGGUCCCAGCCCCGGUGGGAGGAGGCUGUGUAUGUACACUUCAUUGGUUUUUAACUUGGGCAAGACUGUUUACAAACAAAAACAAACAAACAAACAAUCAAAACUCUUGCGGUCGCACUAGUGUGGAAUUCUCGGGUGUCAAGG
B8: ENSMUSG00000061578.1488|Ksr2 (ssRNA)
RNA: GGGAGUUCUACAGUCCGACGAUCGCUUCGAUAUCCGCAUGCUAAAUGAAUAUGUGGGUAGAAGGGUGAGUGGGUGGAUGAAUGGAUGGAUAGGUUGGUAGGUUAAUGUAUUCGUGGAUGGGUGAAUGGAUGGAUGGAUAGAUAGAUGGGAAGGUGGAUGGACAGAUGGAUGGAUGGAUAGAUAGAUGGACAGGUGGUUGGUGGAUAAAUGAGUGAAUGAUUAUGUUGAUAGAUAUGUGGGUAGGCUGAAUGGGUGAAUGGAUAGAUCGAUGACUGGAUGGAGGGUGGGUGACUGUAUAGGCAGCUCUUGCGGUCGCACUAGUGUGGAAUUCUCGGGUGUCAAGG
B9: ENSMUSG00000061578.1489|Ksr2 (ssRNA)
RNA: GGGAGUUCUACAGUCCGACGAUCGCUUCGAUAUCCGCAUGCUAUAUGUGGGUAGAAGGGUGAGUGGGUGGAUGAAUGGAUGGAUAGGUUGGUAGGUUAAUGUAUUCGUGGAUGGGUGAAUGGAUGGAUGGAUAGAUAGAUGGGAAGGUGGAUGGACAGAUGGAUGGAUGGAUAGAUAGAUGGACAGGUGGUUGGUGGAUAAAUGAGUGAAUGAUUAUGUUGAUAGAUAUGUGGGUAGGCUGAAUGGGUGAAUGGAUAGAUCGAUGACUGGAUGGAGGGUGGGUGACUGUAUAGGCAGGUGGGUCUCUUGCGGUCGCACUAGUGUGGAAUUCUCGGGUGUCAAGG
B10: ENSMUSG00000061578.1492|Ksr2 (ssRNA)
RNA: GGGAGUUCUACAGUCCGACGAUCGCUUCGAUAUCCGCAUGCUAAGUGGGUGGAUGAAUGGAUGGAUAGGUUGGUAGGUUAAUGUAUUCGUGGAUGGGUGAAUGGAUGGAUGGAUAGAUAGAUGGGAAGGUGGAUGGACAGAUGGAUGGAUGGAUAGAUAGAUGGACAGGUGGUUGGUGGAUAAAUGAGUGAAUGAUUAUGUUGAUAGAUAUGUGGGUAGGCUGAAUGGGUGAAUGGAUAGAUCGAUGACUGGAUGGAGGGUGGGUGACUGUAUAGGCAGGUGGGUAGGUAGCUGGAUGGGUGGCUCUUGCGGUCGCACUAGUGUGGAAUUCUCGGGUGUCAAGG
B11: ENSMUSG00000061578.1493|Ksr2 (ssRNA)
RNA: GGGAGUUCUACAGUCCGACGAUCGCUUCGAUAUCCGCAUGCUAUGGAUGAAUGGAUGGAUAGGUUGGUAGGUUAAUGUAUUCGUGGAUGGGUGAAUGGAUGGAUGGAUAGAUAGAUGGGAAGGUGGAUGGACAGAUGGAUGGAUGGAUAGAUAGAUGGACAGGUGGUUGGUGGAUAAAUGAGUGAAUGAUUAUGUUGAUAGAUAUGUGGGUAGGCUGAAUGGGUGAAUGGAUAGAUCGAUGACUGGAUGGAGGGUGGGUGACUGUAUAGGCAGGUGGGUAGGUAGCUGGAUGGGUGGGCGUAUCUCUUGCGGUCGCACUAGUGUGGAAUUCUCGGGUGUCAAGG
B12: ENSMUSG00000061578.1490|Ksr2 (ssRNA)
RNA: GGGAGUUCUACAGUCCGACGAUCGCUUCGAUAUCCGCAUGCUAGGUAGAAGGGUGAGUGGGUGGAUGAAUGGAUGGAUAGGUUGGUAGGUUAAUGUAUUCGUGGAUGGGUGAAUGGAUGGAUGGAUAGAUAGAUGGGAAGGUGGAUGGACAGAUGGAUGGAUGGAUAGAUAGAUGGACAGGUGGUUGGUGGAUAAAUGAGUGAAUGAUUAUGUUGAUAGAUAUGUGGGUAGGCUGAAUGGGUGAAUGGAUAGAUCGAUGACUGGAUGGAGGGUGGGUGACUGUAUAGGCAGGUGGGUAGGUAGCUCUUGCGGUCGCACUAGUGUGGAAUUCUCGGGUGUCAAGG
B13: ENSMUSG00000061578.1494|Ksr2 (ssRNA)
RNA: GGGAGUUCUACAGUCCGACGAUCGCUUCGAUAUCCGCAUGCUAAAUGGAUGGAUAGGUUGGUAGGUUAAUGUAUUCGUGGAUGGGUGAAUGGAUGGAUGGAUAGAUAGAUGGGAAGGUGGAUGGACAGAUGGAUGGAUGGAUAGAUAGAUGGACAGGUGGUUGGUGGAUAAAUGAGUGAAUGAUUAUGUUGAUAGAUAUGUGGGUAGGCUGAAUGGGUGAAUGGAUAGAUCGAUGACUGGAUGGAGGGUGGGUGACUGUAUAGGCAGGUGGGUAGGUAGCUGGAUGGGUGGGCGUAUAGAAAGCUCUUGCGGUCGCACUAGUGUGGAAUUCUCGGGUGUCAAGG

Over roughly 9,900 sequences, “r (bound/input frequency ratio)” has its median near 0.7; the highest 2% begin near 6.5. The entries come from a sample that favours the highest values as a whole.

The target of the experiment is TDP-43 (Homo sapiens, UniProt Q13148 1-414). In words: RNA Bind-n-Seq with designed 260-mer pool; 25 mM Tris-HCl, 150 mM KCl, 3 mM MgCl2, BSA (printed 500 mg/mL), 20 units/mL SUPERase IN; pH not stated; 500 nM RNA pool, 1 h, 4 C; TDP-43 5, 50, 500 nM; high values mean tight binding. Conditions: protein: recombinant; tags: SBP (GST cleaved off with PreScission; pGEX-GST-SBP). The procedure, abridged: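 An in vitro-transcribed pool of 260-nt 3′ UTR oligos (500 nM) was incubated for 1 h at 4 °C with recombinant SBP-tagged TDP-43 at 5, 50 or 500 nM held on streptavidin beads. The buffer contained 25 mM Tris-HCl, 150 mM KCl, 3 mM MgCl2, BSA and SUPERase IN. Biotin-eluted bound RNA was sequenced, and binding, R, is each oligo's normalized read abundance in the bound sample over that in input.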
TDP-43, sequence (Q13148 whole entry): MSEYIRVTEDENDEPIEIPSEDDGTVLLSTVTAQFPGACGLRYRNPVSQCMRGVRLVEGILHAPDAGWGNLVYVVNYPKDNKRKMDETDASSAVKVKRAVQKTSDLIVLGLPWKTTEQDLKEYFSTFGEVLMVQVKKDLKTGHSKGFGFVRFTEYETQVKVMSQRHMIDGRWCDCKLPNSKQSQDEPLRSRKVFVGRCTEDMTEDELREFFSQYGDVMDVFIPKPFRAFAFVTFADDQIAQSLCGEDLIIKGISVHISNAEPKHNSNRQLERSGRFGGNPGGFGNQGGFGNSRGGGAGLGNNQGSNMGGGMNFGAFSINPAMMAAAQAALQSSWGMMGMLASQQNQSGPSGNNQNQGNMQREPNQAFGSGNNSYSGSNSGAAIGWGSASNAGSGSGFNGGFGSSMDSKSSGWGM
Consider B1, for which the binding signal was 1.66 R (bound/input frequency ratio). To B2 belongs 0.434 R (bound/input frequency ratio).

Take B3: the binding signal was 0.331 R (bound/input frequency ratio).

For B4, the binding signal is 0.419 R (bound/input frequency ratio). To B5 belongs 0.123 R (bound/input frequency ratio).

Take B6: the binding signal is 0.326 R (bound/input frequency ratio).

B7: the binding signal was 1.88 R (bound/input frequency ratio). On to B8, for which the binding signal is 5.5 R (bound/input frequency ratio).

For B9, the binding signal was 5.83 R (bound/input frequency ratio). To B10 belongs 7.07 R (bound/input frequency ratio). The figure for B11 is 4.33 R (bound/input frequency ratio). With B12, the binding signal was 11.2 R (bound/input frequency ratio). The figure for B13 is 5.89 R (bound/input frequency ratio).

Values taken from paper PMC12864922, “TDP-43 directly inhibits mRNA accumulation in neurites through modulation of mRNA stability”.
